Screening data as filed in PubChem.
Shown are actives, neighbours in structure and some others; about 1.4% of the full set was active somewhere.
PINK1 modulator: changes PINK1 expression; 0.2% of 410,000 active; Potency, µM (titrated, usually from 76.6 µM), inactives show at the top dose activation (PINK1 increase), usual class: activators; PINK1 immunofluorescence, high-content cytometry, 24 h; AID 624263; active = well fitted activation curve with a large enough effect; inconclusive = small, poorly fitted or top-dose-only effect; cell line not stated here; also: potency is read from the fitted curve at half-maximal effect; % of control where 0% means no effect; nearly all actives have a fitted effect of over 65% in size
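PINK1 protein, normally rapidly degraded, was detected by immunofluorescence after 24 hour compound treatment of a stable cell line. Titration data (5 concentrations) came from laser-scanning cytometry, with CCCP-treated wells as controls.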
CCT modulator: changes cytosolic chaperonin activity. 0.3% of 360,000 active. purified chaperonin ATPase assay, HTRF ADP detection, 30 min. activity change, % (no concentration beside the values), hits read low; in the data active = activity change below about -30%; also: % is scaled to controls: 0 for no effect and ±100 for the full control effect
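We incubate TRiC, 40 or 20 nM final, with library compounds at 76 uM and 10 uM ATP for 30 min at 37 °C. ADP formed is detected with Transcreener HTRF reagents after 30 min at room temperature.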
Mm-Cpn inhibitor: M. maripaludis TRiC chaperonin inhibition; purified Mm-Cpn ATPase, ADP Transcreener TR-FRET; Potency, µM (titrated, usually from 76.9 µM), for the others: at the highest dose activity, negative = inhibition, actives largely listed as inhibitors; 0.031% of 330,000 active; also: potency is read from the fitted curve at half-maximal effect; % is scaled to controls: 0 for no effect and ±100 for the full control effect; nearly all actives have a fitted effect of over 80% in size
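Purified archaeal chaperonin (25 nM final) was preincubated with compound for 10 min at 37°C, then ATP (10 uM final) was added for 30 min at 37°C in Tris pH 7.4/KCl/MgCl2/DTT buffer. ADP was quantified by HTRF Transcreener TR-FRET.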
ALOX12 inh: blocks human arachidonate 12S-lipoxygenase | P18054 | purified 12hLO, xylenol orange hydroperoxide absorbance | Potency, µM (top dose mostly 108 µM), for inactives: top-dose activity change, negative = inhibition, usual class: inhibitors | 1.1% of 580,000 active | AID 1671190; also: potency is read from the fitted curve at half-maximal effect; % is scaled to controls: 0 for no effect and ±100 for the full control effect
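Purified human 12hLO (150 nM final) in 25 mM Hepes, 0.01% Triton X-100, pH 7.0 was preincubated 15 min at room temperature with compound. Then 40 uM arachidonic acid was added, 30 min. Hydroperoxide was read by Fe-XO absorbance ratio 573/405 nm.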
S-ASM inh: blocks human secretory acid sphingomyelinase | 0.006% of 340,000 active | AID 504937 | P17405 | Potency, µM (titrated, usually from 57.5 µM), for inactives: at the top dose activity change, negative = inhibition, actives largely listed as inhibitors | placental ASM, HMU-PC fluorogenic substrate, 60 min; also: potency is read from the fitted curve at half-maximal effect
Target sequence (P17405 47-631 limits assumed): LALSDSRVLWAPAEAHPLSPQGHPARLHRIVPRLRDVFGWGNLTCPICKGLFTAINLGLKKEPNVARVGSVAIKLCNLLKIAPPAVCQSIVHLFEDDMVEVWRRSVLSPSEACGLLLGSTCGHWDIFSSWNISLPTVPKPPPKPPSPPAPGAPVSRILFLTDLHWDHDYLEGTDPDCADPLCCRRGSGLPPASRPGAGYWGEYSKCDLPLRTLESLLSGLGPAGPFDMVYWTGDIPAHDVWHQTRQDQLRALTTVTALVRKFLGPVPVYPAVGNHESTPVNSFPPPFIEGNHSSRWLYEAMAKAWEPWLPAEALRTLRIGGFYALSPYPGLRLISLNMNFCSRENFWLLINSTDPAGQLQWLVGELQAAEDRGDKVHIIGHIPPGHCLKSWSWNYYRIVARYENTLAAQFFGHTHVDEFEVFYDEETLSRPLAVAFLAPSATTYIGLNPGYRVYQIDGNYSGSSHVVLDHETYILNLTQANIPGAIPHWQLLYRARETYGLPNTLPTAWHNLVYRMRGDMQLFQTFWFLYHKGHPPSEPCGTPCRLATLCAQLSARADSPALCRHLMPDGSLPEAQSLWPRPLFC
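Steps: dispense placental human ASM, pin compound, wait 10 min at room temperature, add HMU-PC0 substrate at 9 uM final, incubate 60 min at 37 °C, add stop solution raising pH to 10, read fluorescence.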
p53 reactivator: re-activators of mutant p53; Potency, µM (top dose mostly 92.2 µM), without a hit: at the highest dose activity change, positive = activation, most hits filed as activators; 0.063% of 320,000 active; AID 504706; H1299 p53-A138V BP100-luciferase reporter, luminescence, 24 h; also: potency is read from the fitted curve at half-maximal effect; % of control where 0% means no effect; nearly all actives have a fitted effect of over 45% in size
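p53-null H1299 cells stably carrying temperature-sensitive p53-A138V and a BP100-luciferase reporter were pinned with compounds (4-point, 1:5 series) and held 24 hrs at 37 deg C. Luminescence was read 10 min after detection reagent.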
Starred values were filed as active, the others as inactive; [ ] = dose if it differs, or a comment. Unless noted, calls follow the shape of the dose curve; as a rule, active = well fitted curve in the direction sought with a large enough effect; inconclusive = small, poorly fitted or top-dose-only effect, or another doubt; inactive = no such curve, though single readings can be large; an effect the other way counts as inactive or inconclusive.

For CCn1c(-c2ccccc2O)n[nH]c1=S the results were PINK1 modulator 20%[38.3 µM], CCT modulator -1, Mm-Cpn inhibitor -2%, ALOX12 inh -20%, S-ASM inh -1% and p53 reactivator 7%.
For COc1ccc(C2CC(c3ccc4ccccc4c3)=NN2C(=O)CNC2CCCCC2)cc1 (configuration not stated) the results were PINK1 modulator 0%, CCT modulator 0, Mm-Cpn inhibitor -2%, ALOX12 inh 45µM*, S-ASM inh -23% and p53 reactivator 8%.
Screening O=C(c1ccc(Cl)cc1)N1CC2(CCN(Cc3ccc(Cl)cc3)C2)Cc2ccccc21 (configuration not stated) returned ALOX12 inh 2µM*.
For O=[N+]([O-])c1ccccc1C=NNc1ccccc1 the results were PINK1 modulator 13%, CCT modulator -1, ALOX12 inh 20µM* and S-ASM inh -15%.
Screening COc1ccccc1/C=C/C(=O)NC(=S)NC(C)C returned PINK1 modulator 1%, CCT modulator -1, Mm-Cpn inhibitor 0%, ALOX12 inh 25µM*, S-ASM inh 0% and p53 reactivator 10%.
Screening CCn1nc(C(=O)OCc2nc(-c3cccc(OC)c3)no2)c2ccccc2c1=O returned ALOX12 inh -12%.
N#Cc1c(Cl)nc(N/N=C/c2ccc([N+](=O)[O-])cc2)c(Cl)c1Cl was read as ALOX12 inh 33%.
For COc1ccc2c(c1)CCCN2C(=O)c1cc2cc(Cl)ccc2nc1C the results were ALOX12 inh 45µM*.
For C[N+](C)(C)c1ccc(/C=N/N=C/c2ccccc2)cc1 the results were ALOX12 inh 11µM*.
Screening FC(F)(F)c1ccccc1N/N=C/c1cccnc1 returned PINK1 modulator 1%, CCT modulator 2, Mm-Cpn inhibitor 2%, ALOX12 inh inconclusive, S-ASM inh 0% and p53 reactivator 5%.
`Cc1ccc(-n2c(C)cc(/C=N/NC(=O)c3ccncc3)c2C)cc1` gave PINK1 modulator -6%[38.3 µM], CCT modulator -1, Mm-Cpn inhibitor 0%, ALOX12 inh inconclusive, S-ASM inh -2% and p53 reactivator -2%.
Fc1cc(CSc2nnc(C3CC3)n2C2CC2)c2ncccc2c1 was read as ALOX12 inh -3%.
Screening O=C(NCCn1cc(SCC(=O)N2CCOCC2)c2ccccc21)c1ccccc1 returned PINK1 modulator 0%, CCT modulator -1, Mm-Cpn inhibitor 3%, ALOX12 inh 17%, S-ASM inh 0% and p53 reactivator -2%.
For O=C1NCc2ccccc2CC12CCCN(Cc1ccnc3ccccc13)C2 (configuration not stated) the results were ALOX12 inh 22µM*.
CCOC(=O)c1cncc(C#N)c1 was read as ALOX12 inh 0%.
Cc1nc(SCc2nc3ccc(C(F)(F)F)cc3[nH]2)c2oc3ccccc3c2n1 was read as PINK1 modulator 16µM*, Mm-Cpn inhibitor inconclusive, ALOX12 inh inconclusive, S-ASM inh -28% and p53 reactivator -4%.
Cc1ccc2nc(C)c(C(=O)N3CCN(S(=O)(=O)c4cc(F)ccc4F)CC3)cc2c1 was read as ALOX12 inh -7%.
`CC(C)CCn1c(SCC(N)=O)nc2c1c(=O)[nH]c(=O)n2C` gave ALOX12 inh -19%.
For COc1ccc(C(=O)COC(=O)C2(c3ccccc3)CCCC2)cc1F the results were ALOX12 inh -4%.
For CCOC(=O)C1=C(COC(=O)c2ccccc2OC(F)F)NC(=O)NC1C (configuration not stated) the results were PINK1 modulator -1%, CCT modulator -2, Mm-Cpn inhibitor 1%, ALOX12 inh -20% and p53 reactivator -4%.
Screening Cc1[nH]n(C(N)=S)c(=O)c1C(c1ccccc1)C(C#N)C#N (configuration not stated) returned PINK1 modulator -1%, CCT modulator 1, Mm-Cpn inhibitor 1%, ALOX12 inh inconclusive, S-ASM inh -3% and p53 reactivator 4%.
`Cc1ccsc1[C@@H]1CCN(Cc2ccc(C#CC(C)(C)O)cc2)C[C@H]1O` gave ALOX12 inh 45µM*.
`CN(Cc1cccc2ccccc12)C1CCOc2ccccc21` (configuration not stated) gave ALOX12 inh 47%[176 µM].
Cc1ccc(NC(=O)Cn2c(O)c(N=NC(N)=O)c3ccccc32)cc1 was read as PINK1 modulator 14%, CCT modulator 0, Mm-Cpn inhibitor -1%, ALOX12 inh -13%, S-ASM inh -9% and p53 reactivator 1%.
COC(=O)C(N)Cc1ccc(O)c(O)c1 (configuration not stated) was read as PINK1 modulator 4%, CCT modulator -1, Mm-Cpn inhibitor -2%, ALOX12 inh 6.3µM*, S-ASM inh 15% and p53 reactivator 4%.
`NS(=O)(=O)c1ccc(Nc2nc(-c3ccc4ccccc4c3)cs2)cc1` gave PINK1 modulator 7%[38.3 µM], CCT modulator 2, Mm-Cpn inhibitor -4%, ALOX12 inh inconclusive, S-ASM inh -17% and p53 reactivator -4%.
Screening CN(C)C(=S)NC(C)(C)C returned PINK1 modulator -2%, CCT modulator 2, Mm-Cpn inhibitor 45µM*, ALOX12 inh -1%, S-ASM inh 1% and p53 reactivator 0%.
`Cc1c(C)n(-c2ccc(Cl)cc2)c2ncn(CC(=O)NC(C)c3ccccc3)c(=O)c12` (configuration not stated) gave ALOX12 inh 25µM*.
`COc1ccc(NC(=O)c2cc(C)on2)cc1OC` gave PINK1 modulator 13µM*, CCT modulator 0, Mm-Cpn inhibitor 2%, ALOX12 inh 8%, S-ASM inh 1% and p53 reactivator 2%.
COc1cccc(CN2CCCCC23Cc2ccccc2NC3=O)c1 (configuration not stated) was read as ALOX12 inh 3%[176 µM].
Screening CCOc1cc(-c2sc(Nc3ccccc3)n[n+]2-c2ccc(F)cc2)ccc1OC returned PINK1 modulator 3%, CCT modulator 1, Mm-Cpn inhibitor -9%, ALOX12 inh -27%, S-ASM inh -7% and p53 reactivator 6%.
For COc1cccc(NC(=O)Cn2c(N3CCc4ccccc4C3)nc(C)cc2=O)c1 the results were ALOX12 inh 28µM*.
O=S(=O)(O)c1cc(O)c2ccc(Nc3ccccc3)cc2c1 was read as PINK1 modulator -1%, CCT modulator 0, ALOX12 inh 18µM* and S-ASM inh 249%.
